# Screens from PubChem BioAssay.
# GSIS activator – GLuc luminescence reporter in INS-1E cells, primary screen for activators of glucose-dependent secretion of insulin. activation, % at 16.6 µM. AID 743287. 370,000 compounds, 0.61% hits. INS-1E GLuc reporter insulin secretion, 2-3 h;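 active = lowest replicate activation of at least 40%, so every replicate reaches that level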;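 also: 0% = median of neutral control wells and 100% = median of IBMX positive control wells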
# CaV13 FRET inh – Disruptors of the CACNA1D IQ motif to Ca2+-dependent inactivation inhibitor domain association, primary screening, Förster resonance energy transfer in intact living … | HEK cells, CFP/YFP FRET ICDI-IQ, plate reader, 10 min; percent FRET-ratio fall versus neutral wells | inhibition, % at 12.3 µM | 340,000 compounds, 0.098% hits | AID 743397;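 active = mean replicate inhibition of at least 30% and at least 1% of replicates passing that level; inconclusive = only one of the two criteria is met; inactive = neither criterion is met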;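 also: 0% = median of the neutral control wells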
# Ecoli rRNA inh – inhibitors of bacterial rRNA selective over humanized ribosomes; GFP signal change (wild-type ribosome), % (no concentration beside the values); 350,000 compounds, 1.6% hits; E. coli WT GFP vs humanized-ribosome RFP mutants, fluorescence, 24 h; stronger effect = lower value; DMSO median 0, no signal -100;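 active = significant combined selectivity score with lowered wild-type GFP, culture density cut under 30%, mutant RFP and density less affected; inactive = any of these conditions unmet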
# PGC1a acetyl inh – modulators of PGC1a acetylation | 350,000 compounds, 0.17% hits | inhibition, % at 15.6 µM | AID 651687 | U2OS PGC1a acetylation, AlphaScreen anti-acetyl-lysine; with virally co-expressed GCN5 acetyltransferase;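 active = every replicate shows inhibition of at least 40%; inconclusive = mean inhibition at least 40% but some replicate below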;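 also: 0% = neutral control wells and 100% = positive control wells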
# ERAP1 HTS inh – blocks human ERAP1 aminopeptidase activity | Q9NZ08 | inhibition, % at 10.7 µM | AID 652197 | 340,000 compounds, 0.15% hits | recombinant ERAP1, Leu-AMC fluorescence, 60 min;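 active = mean replicate inhibition of at least 30%, or all replicates individually reaching that 30% level; inactive = mean below 30% and not every replicate reaching it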;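 also: 0% = neutral control wells and 100% = L-leucinethiol positive control wells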
# Target sequence (Q9NZ08 whole entry, looked up): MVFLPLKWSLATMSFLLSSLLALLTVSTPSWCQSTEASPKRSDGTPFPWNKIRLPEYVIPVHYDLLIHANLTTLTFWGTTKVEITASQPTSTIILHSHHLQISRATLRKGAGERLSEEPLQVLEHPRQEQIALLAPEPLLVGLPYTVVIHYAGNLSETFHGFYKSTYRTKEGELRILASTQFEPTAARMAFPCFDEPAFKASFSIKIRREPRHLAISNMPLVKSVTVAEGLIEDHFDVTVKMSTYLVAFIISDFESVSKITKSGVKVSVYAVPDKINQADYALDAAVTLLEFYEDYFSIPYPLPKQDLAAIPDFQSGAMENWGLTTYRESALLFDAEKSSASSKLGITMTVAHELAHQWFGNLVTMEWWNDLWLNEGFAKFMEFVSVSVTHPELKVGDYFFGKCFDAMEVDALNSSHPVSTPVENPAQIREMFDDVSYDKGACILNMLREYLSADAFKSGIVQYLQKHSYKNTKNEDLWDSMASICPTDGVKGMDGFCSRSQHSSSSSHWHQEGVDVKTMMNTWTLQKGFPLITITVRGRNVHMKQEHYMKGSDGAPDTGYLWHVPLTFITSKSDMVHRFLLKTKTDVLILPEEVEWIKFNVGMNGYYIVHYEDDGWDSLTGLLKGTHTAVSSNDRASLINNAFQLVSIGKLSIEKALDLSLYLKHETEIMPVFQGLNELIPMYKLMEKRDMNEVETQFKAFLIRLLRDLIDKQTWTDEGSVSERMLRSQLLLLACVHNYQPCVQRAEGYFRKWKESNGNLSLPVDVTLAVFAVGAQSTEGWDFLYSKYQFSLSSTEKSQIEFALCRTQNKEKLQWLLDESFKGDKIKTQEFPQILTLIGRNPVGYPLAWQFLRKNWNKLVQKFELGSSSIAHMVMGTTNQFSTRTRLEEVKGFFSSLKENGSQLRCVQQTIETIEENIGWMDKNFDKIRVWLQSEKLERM
# DENV2 CPE – protects cells from dengue virus 2 cytopathic effect | 350,000 compounds, 1.7% hits | DENV2-infected cells, cytopathic effect rescue, plate reader | CPE inhibition, % at 9.99 µM | AID 651640; in the data active = CPE inhibition above about 20%, passing the limit was not always enough; inconclusive = no clear call, values can overlap the other calls; tested in BHK-21 cells;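 also: 0% = median of neutral control wells and 100% = median of positive control wells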
# * = called active by the depositor; ? = inconclusive; . = no result shown. Sampled rows, rich in hits. Any-hit rate of the full collection: about 3.2%.
SMILES,GSIS activator,CaV13 FRET inh,Ecoli rRNA inh,PGC1a acetyl inh,ERAP1 HTS inh,DENV2 CPE
O=C(C1CC1)N1CC2(C1)[C@H](c1ccccc1)[C@@H](CO)N2Cc1nccs1,-6,.,1,10,1,37*
COc1ccccc1C1NC(=O)NC(C)=C1C(=O)OCc1ccccc1 (stereo not drawn),-1,-3,-23*,.,-2,-3
COc1cc(OC)cc(-c2oc(=O)c3cc(OC)c(OC)cc3c2C#CCCO)c1,32,-9,-3,12,2,30*
COc1ccc(CNC(=O)COC(=O)CCOc2ccccc2)cc1,6,-2,.,.,.,.
COc1cc(C(=O)Nc2cc(C(F)(F)F)ccc2N2CCOCC2)ccc1OCC(=O)N1CCOCC1,50*,-1,0,.,0,5
Cc1ccc(CNC(=O)CCS(=O)(=O)c2ccc(Cl)cc2)cc1,32,-5,.,-2,.,.
COc1cc(/C=N/NS(=O)(=O)c2ccc3ccccc3c2)ccc1OCc1ccc(C(=O)O)cc1,-2,-5,-23*,-1,4,10
COCC(=O)Nc1ccc2c(c1)OC[C@H](C)N(Cc1cccnc1)C[C@H](C)[C@H](OC)CN(C)C2=O,9,.,1,-14,-2,-3
CCOc1ccccc1OCCCC(=O)N1CCN(S(=O)(=O)c2ccccc2C#N)CC1,-3,-13,-1,.,-1,0
COc1ccc2nc(C(F)(F)Cl)c(C#N)c(N)c2c1,-14,-4,-40*,.,-6,6
CC(OC(=O)/C=C/c1cccc(Cl)c1)C(=O)NC1CCCCC1C (stereo not drawn),6,-6,13,.,-1,91*
CCC[C@H]1CC(=O)C=C(c2ccc(OC)cc2)ON1C(=O)OC(C)(C)C,-8,-10,-10,.,2,57*
CC(/C=C1\SC(=S)N(NC(=O)c2ccc(O)cc2)C1=O)=C\c1ccccc1,-5,-4,-25*,.,0,-8
CCNC(=O)C[C@H]1CC[C@H]2[C@H](COc3ccc(NC(=O)c4cccs4)cc3C(=O)N2C)O1,4,.,3,-11,-1,1
C[C@@H]1CCCCO[C@@H](CN(C)Cc2ccccc2)[C@@H](C)CN([C@H](C)CO)C(=O)c2cc(NC(=O)c3ccccc3)ccc2O1,13,.,3,15,.,100*
CCOC(=O)c1ccccc1NC(=O)c1cccc2c1C(=O)N(C1CCN(C(=O)OCC)CC1)C2,-17,-2,2,2,1,14
C[C@@H]1CCCCO[C@H](CN(C)C(=O)C2CCCCC2)[C@H](C)CN([C@@H](C)CO)C(=O)c2cc(NC(=O)Nc3ccc4c(c3)OCO4)ccc2O1,-14,.,-3,10,10,2
CC(C)Oc1ccccc1OC1(C)CCN(Cc2ccc(OC(F)(F)F)cc2)C1 (stereo not drawn),-51,-3,8,.,3,42*
COc1cccc(S(=O)(=O)Nc2ccc3c(c2)OC[C@H](C)N(Cc2ccccc2F)C[C@H](C)[C@H](OC)CN(C)C3=O)c1,-21,.,-2,3,.,-2
O=c1c2ccccc2sn1-c1ccccc1F,86*,-3,12,.,7,3
CC[n+]1c(/C=C/N(C)c2ccccc2)oc2ccc(F)cc21,-2,-4,.,.,.,.
Cc1cc(C(=O)Nc2ccc3c(c2)C(=O)N(C)[C@@H]2CC[C@@H](CC(=O)NC4CCCC4)O[C@H]2CO3)no1,3,.,3,4,2,-1
COc1cc(/C=C/C(=O)Nc2ccc3nc4n(c(=O)c3c2)CCCC4)cc(OC)c1OC,-4,6,6,.,0,-2
C[C@H](CO)N1C[C@H](C)[C@H](CN(C)C(=O)c2cccc(F)c2)Oc2cc(C#CC3CCCC3)ccc2S1(=O)=O,-13,.,5,0,.,.
C[C@H](CO)N1C[C@H](C)[C@@H](CN(C)C(=O)C2CC2)Oc2cc(Br)ccc2S1(=O)=O,32,.,6,-15,4,-4
SMILES,GSIS activator,CaV13 FRET inh,Ecoli rRNA inh,PGC1a acetyl inh,ERAP1 HTS inh,DENV2 CPE
O=C(c1ccncc1)c1ccc(NC(=O)c2cccs2)cc1,-5,-7,-1,.,-1,-1
C[C@@H]1CN([C@H](C)CO)C(=O)Cc2cc(NS(=O)(=O)c3cccs3)ccc2O[C@H]1CN(C)C(=O)Nc1ccc(F)cc1,10,.,4,12,-2,-7
CN(C)CC(=O)Nc1ccc2c(c1)[C@@H]1C[C@H](CC(=O)NC3CCCCC3)O[C@@H](CO)[C@@H]1O2,-6,.,1,1,-1,0
C=CCNc1nc(N)c([N+](=O)[O-])c(NCCO)n1,82*,12,9,11,0,-5
Cc1ccc(N(CC(O)Cn2nc(C)cc2C)S(=O)(=O)c2ccc3ccccc3c2)cc1 (stereo not drawn),-25,-3,-31*,.,2,5
O=C(O)CSc1cc(NS(=O)(=O)c2cccc([N+](=O)[O-])c2)c2ccccc2c1O,-19,-2,-34*,38,8,-4
COC(=O)/C(=C\Nc1cccc(Cl)c1C)c1ncc(C(F)(F)F)cc1Cl,.,-2,.,41*,.,.
C[C@@H]1CCCCO[C@H](CN(C)C(=O)NC2CCCCC2)[C@@H](C)CN([C@H](C)CO)C(=O)c2cc(NC(=O)NC3CCCCC3)ccc2O1,-4,.,0,-5,4,78*
COc1cccc(NC(=O)N(C)C[C@H]2Oc3cc(-c4ccccc4F)ccc3S(=O)(=O)N([C@H](C)CO)C[C@H]2C)c1,4,.,0,11,6,.
CO[C@H]1CN(C)C(=O)c2ccc(NS(=O)(=O)CC(F)(F)F)cc2OC[C@H](C)N(CCC(F)(F)F)C[C@@H]1C,-5,.,-1,17,0,-4
CO[C@@H]1CN(C)C(=O)c2ccc(NC(=O)NC(C)C)cc2OC[C@H](C)N(Cc2ccccc2)C[C@H]1C,-26,.,-2,0,-1,11
CC(C)NC(=O)N(C)C[C@H]1Oc2c(NS(=O)(=O)c3cccs3)cccc2C(=O)N([C@@H](C)CO)C[C@H]1C,20,.,2,-5,.,.
Cc1ccc(-c2cc(Cc3cccs3)c(=O)[nH]n2)cc1,27,2,0,7,1,-2
CC[N+](CC)(CC#Cc1ccccc1)CC(=O)c1ccc(Cl)cc1,12,-3,-23*,.,0,5
